Compound activity from PubChem.
HT1080-NT tox: kills 2HG-producing HT-1080-NT fibrosarcoma cells. HT-1080-NT fibrosarcoma viability, CellTiter-Glo ATP luminescence, 48 h. 1.6% of 360,000 active. Potency, µM (highest dose often 46.1 µM), for inactives: at the top dose activity, negative = less viability, hits mostly cytotoxic;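 also: NT is the 2HG producing partner of a matched IDH1 knockdown line; 0% = DMSO-treated cells and -100% = media-only wells without cells; nearly all actives have a fitted effect of over 55% in size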
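HT-1080-NT; 750 cells/well; 5% FBS RPMI; 48 h compound, 37 degrees C; CellTiter-Glo luminescence; curve fitting and curve-class assignment.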
KB-3-1 tox: kills parental KB-3-1 adenocarcinoma cells. KB-3-1 viability, CellTiter-Glo ATP luminescence, 72 h. Potency, µM (doses to about 46.1 µM), hits mostly cytotoxic. 1.4% of 400,000 active. AID 1347075; also: nearly all actives have a fitted effect of over 60% in size
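Viability of parental KB-3-1 cells, measured by CellTiter-Glo luminescence, followed a 72 h incubation at 37 °C with pinned compounds in phenol-red-free DMEM containing 10% FBS.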
TDP1 cell noCPT: qHTS for Inhibitors of human tyrosyl-DNA phosphodiesterase 1 (TDP1): qHTS in cells in absence of CPT; DT40 Tdp1-/- hTDP1 cells, no CPT, ATP luminescence, 48 h; Potency, µM (titrated, usually from 46.2 µM), inactives show at the highest dose activity change, negative = growth inhibition, hits mostly inhibitors; 15% of 420,000 active; AID 686978, 2013; also: nearly all actives have a fitted effect of over 55% in size
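Growth kinetics read by CellTiter-Glo luminescence after ≥48 hr at 37 °C. Cells: DT40 Tdp1-/- stably carrying human TDP1, 400 per well, compound exposure in the absence of CPT (DMSO vehicle).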
KB-V1 MDR tox: kills drug-selected multidrug resistant KB-V1 cells; AID 1347076; KB-V1 MDR cells viability, CellTiter-Glo, 72 h; Potency, µM (series often up to 46.1 µM), usual class: cytotoxic; 3.4% of 400,000 active; also: nearly all actives have a fitted effect of over 60% in size
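KB-V1 MDR subline cells in DMEM (phenol-red free, 10% FBS) exposed to compounds in qHTS concentration series for 72 h at 37 degrees C. Viability read by CellTiter-Glo luminescence; concentration-effect curves fitted after normalization and correction.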
HT1080 IDH1KD tx: kills HT-1080 cells with IDH1 knockdown; Potency, µM (titrated, usually from 46.1 µM), for the others: at the highest dose activity, negative = toxicity, usual class: cytotoxic; 2% of 360,000 active; HT-1080 IDH1 knockdown viability, ATP luminescence, 48 h; AID 686971;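 also: 0% = DMSO wells and -100% = cell-free medium wells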
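Luminescent ATP read-out (CellTiter-Glo, 10 min at room temperature) after 48 h compound exposure at 37 °C gave viability of IDH1-knockdown HT-1080 cells. Activity was normalised to DMSO and cell-free wells, then fitted as concentration-response curves.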
TDP1 cell CPT: DT40-hTDP1 cell growth loss with CPT | chicken DT40 Tdp1-/-;hTDP1 cells + 20 nM CPT, ATP luminescence, 48 h | Potency, µM (top dose mostly 46.2 µM), for inactives: top-dose activity change, negative = growth inhibition, actives largely listed as inhibitors | 12% of 420,000 active | AID 686979; also: nearly all actives have a fitted effect of over 55% in size
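Cell growth measured by CellTiter-Glo luminescence after a minimum 48 h, 37 C compound exposure with 20 nM CPT in Tdp1-knockout DT40 cells stably expressing hTDP1, seeded 400/well; qHTS titration format.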
* marks the source's active call; other numbers are inactive results; i = inactive; ? = inconclusive; . = no result shown; [ ] = another dose, or the depositor's remark. A selection: hits, their analogues and other compounds. The true share with any hit is near 19%. Calls follow the shape of the dose curve; as a rule, active = well fitted curve in the direction sought with a large enough effect; inconclusive = small, poorly fitted or top-dose-only effect, or another doubt; inactive = no such curve, though single readings can be large; an effect the other way counts as inactive or inconclusive. Unless noted, % is scaled to controls: 0 for no effect and ±100 for the full control effect; potency is read from the fitted curve at half-maximal effect.

SMILES | HT1080-NT tox | KB-3-1 tox | TDP1 cell noCPT | KB-V1 MDR tox | HT1080 IDH1KD tx | TDP1 cell CPT
Brc1ccc(/C=C2\C=Cc3ccccc32)cc1 | . | i | ? | i | . | ?
CCOC(=O)C1(CC2CCCCO2)CCN(Cc2ccc(OC)cc2F)CC1 (centres undefined) | ? | i | 20.6µM* | ? | -0.5% | ?
c1ccc(CN2CCN(c3ncnc4c3cnn4-c3ccccc3)CC2)cc1 | . | i | 18.4µM* | i | . | 16.4µM*
CCOC(=O)c1cc(-c2ccc(OC)cc2)n(CCC(=O)NC2CCCCC2)c1C | . | . | 16.4µM* | . | . | 20.6µM*
Cc1cc(C(=O)CN2C(=O)c3ccccc3C2=O)c(C)n1Cc1cccs1 | 5.6% | i | ? | ? | 0.5% | ?
C=CCN1C=CC(=O)[C@@H](OC(=O)Nc2ccc(Br)cc2)[C@H]1c1ccccc1Br | ? | i | ? | ? | ? | 23.1µM*
CCCOc1ccccc1C(=O)N(Cc1ccc(C)o1)C1CCS(=O)(=O)C1 (centres undefined) | 11.2% | i | ? | i | -2.9% | -28.6%
CC(=O)c1cccc(Nc2cc(C)nc3ccc(C)cc23)c1 | 18.4µM* | ? | ? | ? | ? | ?
CCOC(=O)C1CCCN(C(=O)c2ccc(C(F)(F)F)nc2C)CC1 (centres undefined) | -11.6% | i | -2.1% | i | 9.8% | 10.6%
CCOC(=O)c1noc2ncn(CC(=O)O)c(=O)c12 | . | i | ? | i | . | ?
Cc1ccc2c(CN(C)Cc3cccc(F)c3)cc(=O)oc2c1 | 1.2% | i | 7.0% | i | -2.5% | -0.6%
COc1cccc(CNc2nc3cc(-c4cccc(OC)c4)sc3c(=O)n2C)c1 | -1.5% | i | ? | i | 6.8% | ?
Cc1cc(C)nc(CCNC(=O)c2cc(COc3c(C)cccc3C)on2)n1 | 0.0% | . | -15.2% | . | 3.1% | -0.3%
CC1=C(C(=O)N2CCCCCC2)CC(CC(=O)NC2CCCC2)C(=O)N1Cc1ccc(F)cc1 (centres undefined) | 15.5% | i | ? | i | 8.8% | -23.0%
CC(=O)C[C@@H]1SC[C@H](c2ccccc2)N1S(=O)(=O)c1ccc(C)cc1 | -8.0% | ? | 14.6µM* | ? | -3.4% | 14.6µM*
Cc1cc(C)c2c(CC(=O)N(Cc3ccc(Cl)cc3)Cc3ccco3)coc2c1 | . | . | 8.2µM* | . | . | ?
COc1cccc2c(C)cc(N3CCCCCC3)nc12 | 0.7% | i | ? | i | -6.0% | -15.5%
CCCN1CCN(CC(=O)Nc2cc(OCC)ccc2OCC)CC1 | -3.5% | i | ? | i | 11.1% | -15.2%
Cc1ccc(NC(=O)CSc2nc3ccc(NC(=O)c4ccco4)cc3s2)c(C)c1 | . | i | 7.31µM* | i | . | 16.4µM*
O=C(NC(=O)c1ccc(F)cc1)Nc1nc(-c2cccs2)cc(C(F)(F)F)n1 | -4.9% | i | ? | i | 3.1% | ?
CCN1CCN(c2nc(N)c([N+](=O)[O-])c(Nc3cccc(C)c3)n2)CC1 | 3.0% | ? | ? | 3.26µM* | 3.8% | ?
COc1ccccc1NC(=O)Cn1c(=O)n(CCCCCC(=O)NCc2ccccc2)c(=O)c2sccc21 | . | i | ? | i | . | ?
CCCCCOc1ccc(Br)cc1/C(C)=N/NC1=NCCN1 | 6.51µM* | ? | 4.61µM* | ? | 5.17µM* | 5.8µM*
Oc1ccc(Cl)cc1-c1cc(C(F)(F)C(F)F)nc(-c2ccccc2)n1 | 1.5% | i | 16.4µM* | i | -4.3% | 29.1µM*
Cc1ccc(-c2cc(C(=O)OCC(=O)Nc3ncc(C(F)(F)F)cc3Cl)c3ccccc3n2)cc1 | 6.5% | ? | ? | i | 0.8% | 14.6µM*
SMILES | HT1080-NT tox | KB-3-1 tox | TDP1 cell noCPT | KB-V1 MDR tox | HT1080 IDH1KD tx | TDP1 cell CPT
CN(C)CC(C)(O)c1ccc2c(c1)CN(Cc1cccn1-c1cccnc1)CCO2 (centres undefined) | . | . | -12.7% | . | . | 18.5%[9.04 µM]
O=C(NCCc1ccccc1)c1ccc(-c2cccnc2)c2ccoc12 | ? | i | 14.6µM* | i | -1.9% | ?
CCc1nc2c(OCc3ccc(Cl)cc3)cccn2c1N(C)C(=O)C1CC1 | -0.3% | i | ? | i | 1.7% | ?
CC1CCCN(S(=O)(=O)c2ccc(NC(=O)CN3CCCCC3)cc2)C1 (centres undefined) | -0.5% | i | -24.1% | i | 1.5% | -25.7%
COc1ccc(C(C[N+](=O)[O-])C2(c3ccc(OC)c(OC)c3)C(=O)c3ccccc3C2=O)cc1 (centres undefined) | ? | ? | 4.11µM* | ? | 20.6µM* | ?
CC(C)(CNc1ccc([N+](=O)[O-])cc1Cl)N1CCOCC1 | 2.2% | ? | -18.7% | i | 1.9% | -22.0%
O=C(c1noc2c1CCc1ccccc1-2)N1CCCc2ccccc21 | 0.1%[9.24 µM] | i | ? | i | -23.3% | ?
COc1ccc(-c2[nH]c(-c3ccc(C)cc3)nc2SCC(=O)Nc2nccs2)cc1 | ? | ? | ? | 23.1µM* | ? | ?
Cc1ccc(NC(=O)C2(C)CCN2C(=O)CCC2CCCC2)cc1C (centres undefined) | -3.5% | i | ? | i | -16.6% | ?
Cc1ccc(C2Nc3cc(C)c(C)cc3-n3c(-c4ccccc4)c4c(=O)n(C)c(=O)n(C)c4c32)o1 (centres undefined) | . | i | 9.2µM* | ? | . | 7.31µM*
CC(C)(C)c1ccc(C(=O)CCCSC2=C(C#N)C(c3ccco3)C3=C(CCCC3=O)N2)cc1 (centres undefined) | ? | ? | 9.2µM* | 10.3µM* | -19.4% | 16.4µM*
Cc1onc(-c2ccccc2)c1C(=O)N1CCN(c2ccc([N+](=O)[O-])cc2)CC1 | 4.7% | i | 20.6µM* | ? | 0.4% | ?
